# From PubChem BioAssay (NCI)
# About 79,000 compounds went through this panel and 15% of them were active in at least one assay; those are over-represented in the sample as a whole. Values without a mark were called inactive. Calls of active or inactive are those of the source. Rule as the data show it: active = growth inhibition above about 70%; inactive = the rest.
# How the values were obtained:
# [1] = NCI Yeast Anticancer Drug Screen. Data for the rad52 strain (AID 147);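 also: 0% = growth of vehicle-treated control cultures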; conditions: S. cerevisiae rad52 mutant growth inhibition, hits give high values
# Summary of the method: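 Measured: yeast growth inhibition. System: strain with a defined DNA damage repair alteration. Reference: vehicle-treated control cultures.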
# [2] = NCI Yeast Anticancer Drug Screen. Data for the wt1 strain (AID 149);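 also: 0% = growth of vehicle-treated wt1 cultures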; conditions: S. cerevisiae wt1 strain (SPY 50644) growth inhibition, hits give high values
# Summary of the method: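 The wt1 strain was treated with compounds, and growth was compared with vehicle-treated cultures to give inhibition.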
# [3] = NCI Yeast Anticancer Drug Screen. Data for the rad50EPP+ strain (AID 151);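 also: 0% = growth of vehicle-treated control cultures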; conditions: S. cerevisiae rad50 mutant strain, hits give high values
# Summary of the method: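 One strain with a rad50 alteration (rad50EPP+) was compound-treated, its growth then compared to that of vehicle controls.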
# [4] = NCI Yeast Anticancer Drug Screen. Data for the mgt1 strain (AID 153); conditions: S. cerevisiae mgt1 mutant growth inhibition, hits give high values
# Summary of the method: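 After exposure of the mgt1 yeast mutant to compound, growth was measured and reported as inhibition compared with vehicle controls.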
# [5] = NCI Yeast Anticancer Drug Screen. Data for the rad50 strain (AID 155);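 also: 0% = growth of vehicle-only cultures of the same strain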; conditions: S. cerevisiae rad50 strain growth inhibition, hits give high values
# Summary of the method: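 Cells are treated with compound, grown, and their growth is then scored against vehicle-only cultures of the same repair-deficient yeast strain.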
# [6] = NCI Yeast Anticancer Drug Screen. Data for the mec2-1 strain (AID 157); conditions: S. cerevisiae mec2-1 strain, hits give high values
# Summary of the method: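 Test agents were screened against the mec2-1 yeast strain, with defined DNA repair or cell cycle alteration. Growth was scored as inhibition against vehicle-only controls.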
# [7] = NCI Yeast Anticancer Drug Screen. Data for the rad14 strain (AID 159);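 also: 0% = growth of vehicle-treated control cultures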; conditions: S. cerevisiae rad14 strain growth inhibition, hits give high values
# Summary of the method: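 Readout: yeast growth inhibition, referenced to vehicle-only cultures. Strain bears a defined alteration in DNA damage repair.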
# [8] = NCI Yeast Anticancer Drug Screen. Data for the sgs1 mgt1 strain (AID 161);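 also: 0% = growth of cultures given vehicle only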; conditions: S. cerevisiae sgs1 mgt1 strain, hits give high values
# Summary of the method: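 Mutant yeast exposed to compound; growth scored against vehicle-only wells.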
# [9] = NCI Yeast Anticancer Drug Screen. Data for the CLN2oe strain (AID 163);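 also: 0% = growth of vehicle-only control cultures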; conditions: S. cerevisiae CLN2oe strain, hits give high values
# Summary of the method: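 Here, growth inhibition in a cell-cycle-altered yeast strain after compound exposure was quantified against vehicle control growth.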
# [10] = NCI Yeast Anticancer Drug Screen. Data for the cln2 rad14 strain (AID 165);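 also: 0% = growth equal to vehicle treated cultures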; conditions: S. cerevisiae cln2 rad14 strain, hits give high values
# Summary of the method: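 Growth of compound-exposed yeast (cln2 rad14 genotype) measured and expressed as inhibition relative to vehicle.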
# [11] = NCI Yeast Anticancer Drug Screen. Data for the bub3 strain (AID 167); conditions: S. cerevisiae bub3 mutant strain, hits give high values
# Summary of the method: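 Part of a panel of yeast mutants defective in DNA damage repair or cell cycle regulation. Each strain is grown with compound, and inhibition is calculated relative to solvent-treated cultures.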
# [12] = NCI Yeast Anticancer Drug Screen. Data for the wt2 strain (AID 169);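 also: 0% = growth of vehicle-treated yeast cultures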; conditions: S. cerevisiae wt2 strain growth inhibition, hits give high values
# Summary of the method: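 Genetically defined yeast strains from a DNA-repair/cell-cycle panel were used. Compound-exposed yeast growth was measured, and the inhibition was calculated relative to vehicle treatment.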
# [13] = NCI Yeast Anticancer Drug Screen. Data for the mlh1 strain (AID 171);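 also: 0% = growth of vehicle-treated control cultures of the same strain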; conditions: S. cerevisiae mlh1 strain growth inhibition, hits give high values
# Summary of the method: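 Here the genetically defined yeast mutant is grown with each compound, and the extent to which its growth falls below that of vehicle-exposed cells is reported.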
# [14] = NCI Yeast Anticancer Drug Screen. Data for the sgs1 strain (AID 173);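 also: 0% = growth of vehicle-only control cultures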; conditions: S. cerevisiae sgs1 mutant, hits give high values
# Summary of the method: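 Relative growth inhibition, referenced to vehicle, was determined in a yeast strain with a defined alteration affecting DNA damage repair or cell cycle control after compound exposure.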
# [15] = NCI Yeast Anticancer Drug Screen. Data for the mlh1 rad18 strain (AID 175); conditions: S. cerevisiae mlh1 rad18 strain growth inhibition, hits give high values
# Summary of the method: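 In this whole-cell yeast screen, a strain with altered DNA damage repair is challenged with compound, and its growth is measured against matched vehicle-treated controls.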
# [16] = NCI Yeast Anticancer Drug Screen. Data for the rad18 strain (AID 177); conditions: S. cerevisiae rad18 mutant growth inhibition, hits give high values
# Summary of the method: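 Screen uses a yeast strain with a defined lesion in DNA damage repair; compound effect is read as loss of growth compared to untreated vehicle cultures.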
# [17] = at 5.0 µM (retest, dose inferred, filed as 0.5)
# [18] = at 50.0 µM (retest, dose inferred, filed as 5.0)
compound,measurement,setting,value
O=C(NO)c1coc2ccccc2c1=O,growth inhibition,[1]; at 1.2 µM,-1%
same,growth inhibition,[1]; at 3.7 µM,-4%
same,growth inhibition,[1]; at 11.0 µM,-2%
same,growth inhibition,[1]; at 33.0 µM,-2%
same,growth inhibition,[1]; at 100.0 µM,9%
same,growth inhibition,[2]; at 1.2 µM,4%
same,growth inhibition,[2]; at 3.7 µM,-3%
same,growth inhibition,[2]; at 11.0 µM,-3%
same,growth inhibition,[2]; at 33.0 µM,-3%
same,growth inhibition,[2]; at 100.0 µM,0%
same,growth inhibition,[3]; at 1.2 µM,-2%
same,growth inhibition,[3]; at 3.7 µM,-6%
same,growth inhibition,[3]; at 11.0 µM,-3%
same,growth inhibition,[3]; at 33.0 µM,-5%
same,growth inhibition,[3]; at 100.0 µM,-1%
same,growth inhibition,[4]; at 1.2 µM,-2%
same,growth inhibition,[4]; at 3.7 µM,2%
same,growth inhibition,[4]; at 11.0 µM,-14%
same,growth inhibition,[4]; at 33.0 µM,-5%
same,growth inhibition,[4]; at 100.0 µM,9%
same,growth inhibition,[5]; at 1.2 µM,5%
same,growth inhibition,[5]; at 3.7 µM,-5%
same,growth inhibition,[5]; [17],-3%
same,growth inhibition,[5]; at 11.0 µM,1%
same,growth inhibition,[5]; at 33.0 µM,0%
same,growth inhibition,[5]; [18],24%
same,growth inhibition,[5]; at 50.0 µM,31.1%
same,growth inhibition,[5]; at 100.0 µM,15%
same,growth inhibition,[6]; at 1.2 µM,-3%
same,growth inhibition,[6]; at 3.7 µM,-5%
same,growth inhibition,[6]; [17],1%
same,growth inhibition,[6]; at 11.0 µM,-1%
same,growth inhibition,[6]; at 33.0 µM,-4%
same,growth inhibition,[6]; [18],10%
same,growth inhibition,[6]; at 50.0 µM,86.1% (active)
same,growth inhibition,[6]; at 100.0 µM,0%
same,growth inhibition,[7]; at 1.2 µM,0%
same,growth inhibition,[7]; at 3.7 µM,-1%
same,growth inhibition,[7]; at 11.0 µM,-1%
same,growth inhibition,[7]; at 33.0 µM,-2%
same,growth inhibition,[7]; at 100.0 µM,1%
same,growth inhibition,[8]; [17],15%
same,growth inhibition,[8]; [18],13%
same,growth inhibition,[8]; at 50.0 µM,62%
same,growth inhibition,[9]; at 1.2 µM,1%
same,growth inhibition,[9]; at 3.7 µM,2%
same,growth inhibition,[9]; at 11.0 µM,4%
same,growth inhibition,[9]; at 33.0 µM,8%
same,growth inhibition,[9]; at 100.0 µM,8%
same,growth inhibition,[10]; [17],-4%
same,growth inhibition,[10]; [18],16%
same,growth inhibition,[10]; at 50.0 µM,19.8%
same,growth inhibition,[11]; at 1.2 µM,-6%
same,growth inhibition,[11]; at 3.7 µM,-5%
same,growth inhibition,[11]; [17],13%
same,growth inhibition,[11]; at 11.0 µM,-2%
same,growth inhibition,[11]; at 33.0 µM,-2%
same,growth inhibition,[11]; [18],61%
same,growth inhibition,[11]; at 50.0 µM,13.7%
same,growth inhibition,[11]; at 100.0 µM,-5%
same,growth inhibition,[12]; at 1.2 µM,-2%
same,growth inhibition,[12]; at 3.7 µM,-4%
same,growth inhibition,[12]; at 11.0 µM,-3%
same,growth inhibition,[12]; at 33.0 µM,-3%
same,growth inhibition,[12]; at 100.0 µM,4%
same,growth inhibition,[13]; at 1.2 µM,-1%
same,growth inhibition,[13]; at 3.7 µM,0%
same,growth inhibition,[13]; at 11.0 µM,-1%
same,growth inhibition,[13]; at 33.0 µM,1%
same,growth inhibition,[13]; at 100.0 µM,11%
same,growth inhibition,[14]; at 1.2 µM,-1%
same,growth inhibition,[14]; at 3.7 µM,-3%
same,growth inhibition,[14]; at 11.0 µM,-2%
same,growth inhibition,[14]; at 33.0 µM,-2%
same,growth inhibition,[14]; at 100.0 µM,6%
same,growth inhibition,[15]; [17],13%
same,growth inhibition,[15]; [18],10%
same,growth inhibition,[15]; at 50.0 µM,-7.15%
same,growth inhibition,[16]; at 1.2 µM,-2%
same,growth inhibition,[16]; at 3.7 µM,-3%
same,growth inhibition,[16]; at 11.0 µM,2%
same,growth inhibition,[16]; at 33.0 µM,-4%
same,growth inhibition,[16]; at 100.0 µM,25%
O=C1c2ccccc2C(=O)c2sc(Nc3ccccc3Cl)nc21,growth inhibition,[1]; at 1.2 µM,-11%
same,growth inhibition,[1]; at 3.7 µM,42%
same,growth inhibition,[1]; at 11.0 µM,90% (active)
same,growth inhibition,[1]; at 33.0 µM,99% (active)
same,growth inhibition,[1]; at 100.0 µM,98% (active)
same,growth inhibition,[2]; at 1.2 µM,-17%
same,growth inhibition,[2]; at 3.7 µM,13%
same,growth inhibition,[2]; at 11.0 µM,58%
same,growth inhibition,[2]; at 33.0 µM,99% (active)
same,growth inhibition,[2]; at 100.0 µM,98% (active)
same,growth inhibition,[3]; at 1.2 µM,-37%
same,growth inhibition,[3]; at 3.7 µM,27%
same,growth inhibition,[3]; at 11.0 µM,94% (active)
same,growth inhibition,[3]; at 33.0 µM,99% (active)
same,growth inhibition,[3]; at 100.0 µM,98% (active)
same,growth inhibition,[4]; at 1.2 µM,-13%
same,growth inhibition,[4]; at 3.7 µM,19%
same,growth inhibition,[4]; at 11.0 µM,96% (active)
same,growth inhibition,[4]; at 33.0 µM,99% (active)
same,growth inhibition,[4]; at 100.0 µM,98% (active)
same,growth inhibition,[5]; at 1.2 µM,-1%
same,growth inhibition,[5]; at 3.7 µM,13%
same,growth inhibition,[5]; [17],87% (active)
same,growth inhibition,[5]; at 11.0 µM,78% (active)
same,growth inhibition,[5]; at 33.0 µM,98% (active)
same,growth inhibition,[5]; [18],99% (active)
same,growth inhibition,[5]; at 50.0 µM,89.6% (active)
same,growth inhibition,[5]; at 100.0 µM,96% (active)
same,growth inhibition,[6]; at 1.2 µM,-13%
same,growth inhibition,[6]; at 3.7 µM,32%
same,growth inhibition,[6]; [17],97% (active)
same,growth inhibition,[6]; at 11.0 µM,99% (active)
same,growth inhibition,[6]; at 33.0 µM,99% (active)
same,growth inhibition,[6]; [18],99% (active)
same,growth inhibition,[6]; at 50.0 µM,91.2% (active)
same,growth inhibition,[6]; at 100.0 µM,98% (active)
same,growth inhibition,[7]; at 1.2 µM,-19%
same,growth inhibition,[7]; at 3.7 µM,26%
same,growth inhibition,[7]; at 11.0 µM,96% (active)
same,growth inhibition,[7]; at 33.0 µM,99% (active)
same,growth inhibition,[7]; at 100.0 µM,98% (active)
same,growth inhibition,[8]; [17],100% (active)
same,growth inhibition,[8]; [18],100% (active)
same,growth inhibition,[8]; at 50.0 µM,93.7% (active)
same,growth inhibition,[9]; at 1.2 µM,3%
same,growth inhibition,[9]; at 3.7 µM,47%
same,growth inhibition,[9]; at 11.0 µM,94% (active)
same,growth inhibition,[9]; at 33.0 µM,99% (active)
same,growth inhibition,[9]; at 100.0 µM,98% (active)
same,growth inhibition,[10]; [17],57%
same,growth inhibition,[10]; [18],99% (active)
same,growth inhibition,[10]; at 50.0 µM,91.3% (active)
same,growth inhibition,[11]; at 1.2 µM,-4%
same,growth inhibition,[11]; at 3.7 µM,54%
same,growth inhibition,[11]; [17],99% (active)
same,growth inhibition,[11]; at 11.0 µM,97% (active)
same,growth inhibition,[11]; at 33.0 µM,99% (active)
same,growth inhibition,[11]; [18],99% (active)
same,growth inhibition,[11]; at 50.0 µM,90.1% (active)
same,growth inhibition,[11]; at 100.0 µM,97% (active)
same,growth inhibition,[12]; at 1.2 µM,1%
same,growth inhibition,[12]; at 3.7 µM,77% (active)
same,growth inhibition,[12]; at 11.0 µM,99% (active)
same,growth inhibition,[12]; at 33.0 µM,99% (active)
same,growth inhibition,[12]; at 100.0 µM,98% (active)
same,growth inhibition,[13]; at 1.2 µM,-30%
same,growth inhibition,[13]; at 3.7 µM,-6%
same,growth inhibition,[13]; at 11.0 µM,94% (active)
same,growth inhibition,[13]; at 33.0 µM,99% (active)
same,growth inhibition,[13]; at 100.0 µM,97% (active)
same,growth inhibition,[14]; at 1.2 µM,-6%
same,growth inhibition,[14]; at 3.7 µM,16%
same,growth inhibition,[14]; at 11.0 µM,82% (active)
same,growth inhibition,[14]; at 33.0 µM,99% (active)
same,growth inhibition,[14]; at 100.0 µM,97% (active)
same,growth inhibition,[15]; [17],96% (active)
same,growth inhibition,[15]; [18],99% (active)
same,growth inhibition,[15]; at 50.0 µM,85.8% (active)
same,growth inhibition,[16]; at 1.2 µM,-14%
same,growth inhibition,[16]; at 3.7 µM,25%
same,growth inhibition,[16]; at 11.0 µM,83% (active)
same,growth inhibition,[16]; at 33.0 µM,99% (active)
same,growth inhibition,[16]; at 100.0 µM,97% (active)
